FBW7 act: FBW7 E3 ligase activators, primary screen, biochemical, AlphaScreen, human; normalized activity (activation), % at 26.1 µM; AlphaScreen FBW7–phospho-cyclin E peptide binding, activator screen; 0.13% of 650,000 active; in the data active = normalized activity above about 1.9%;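 note: purified mutant Fbw7 with reduced substrate affinity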
Target sequence (Q969H0 whole entry, looked up): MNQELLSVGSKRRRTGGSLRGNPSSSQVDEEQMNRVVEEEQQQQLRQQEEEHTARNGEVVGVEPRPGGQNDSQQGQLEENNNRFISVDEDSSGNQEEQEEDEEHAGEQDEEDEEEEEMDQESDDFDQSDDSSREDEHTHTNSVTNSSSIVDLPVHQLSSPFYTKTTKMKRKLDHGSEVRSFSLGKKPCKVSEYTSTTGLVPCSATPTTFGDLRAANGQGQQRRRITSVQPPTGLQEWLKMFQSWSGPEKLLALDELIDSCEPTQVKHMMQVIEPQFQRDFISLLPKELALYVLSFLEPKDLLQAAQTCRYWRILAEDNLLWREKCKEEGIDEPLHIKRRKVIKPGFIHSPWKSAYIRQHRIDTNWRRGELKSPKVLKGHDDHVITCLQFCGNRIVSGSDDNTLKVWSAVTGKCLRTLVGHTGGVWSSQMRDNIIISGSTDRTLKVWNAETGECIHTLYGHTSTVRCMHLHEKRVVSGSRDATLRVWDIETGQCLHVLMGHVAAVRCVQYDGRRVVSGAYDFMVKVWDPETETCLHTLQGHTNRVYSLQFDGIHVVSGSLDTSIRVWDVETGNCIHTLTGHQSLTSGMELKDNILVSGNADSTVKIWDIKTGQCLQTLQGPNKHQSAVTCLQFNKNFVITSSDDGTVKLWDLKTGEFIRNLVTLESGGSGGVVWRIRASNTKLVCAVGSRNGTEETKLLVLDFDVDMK
GPR151 ag: activators of human GPR151, primary screen, cell-based, PathHunter beta-arrestin, luminescence; G-protein coupled receptor 151 (Homo sapiens), Q8TDV0; PathHunter beta-arrestin GPR151 cells; activation, % at 11.2 µM; 1% of 650,000 active; AID 1508602, 2020; in the data active = activation above about 4.9%;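 note: 0% = median of compound wells and 100% = cells with positive control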
TEAD-YAP inh: TEAD-YAP interaction inhibition, primary screen, TEAD-YAP interaction inhibitor project, luminescence, HEK-TIYL cells; 1.4% of 640,000 active; inhibition, % at 9.12 µM; TEAD-Gal4/YAP UAS-luciferase luminescence; AID 1259422, 2018; in the data active = inhibition above about 32%;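 note: 0% = median of test compound wells and 100% = reference inhibitor wells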
MITF inh: MITF inhibitors, primary screen, biochemical, AlphaScreen, human | 0.91% of 650,000 active | inhibition, % at 2.6 µM | AlphaScreen MITF homodimerization, bead proximity signal | AID 1259374, 2018 | Microphthalmia-associated transcription factor (Homo sapiens), O75030; in the data active = inhibition above about 50%;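 note: 0% = vehicle wells with protein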
* hit, by the source's call; ! = not active in a repeat. A selection: hits, their analogues and other compounds. The true share with any hit is near 3.5%.

SMILES | FBW7 act | GPR151 ag | TEAD-YAP inh | MITF inh
O=C1C2C3C=CC(C3)C2C(=O)C2(c3ccc([N+](=O)[O-])cc3)OC12 (stereo not drawn) | 0 | 2 | 2 | 3
CC(C)n1cnc2c(NC3CCN(Cc4ccccc4)CC3)nc(-c3ccc(C(=O)N4CCN(C)CC4)cc3)nc21 | 0 | 2 | 58* | -1
COc1ccc(/C=C/C(=O)Nc2ccccc2C(=O)Nc2ccccc2)cc1 | 0 | 1 | 22 | -12
O=[N+]([O-])c1cccc(CN2CCC(N3CCCC3)CC2)c1 | 0 | 1 | 2 | 14
COCCNc1ccc2ncc(-c3ccc(O)cc3)n2n1 | 0 | 1 | 58* | -22
Cc1ccc(/C=C2/SC(=S)N(CO)C2=O)o1 | -1 | -1 | 11 | 85*
O=C(Nc1cccc([N+](=O)[O-])c1)c1ccco1 | 0 | -1 | 2 | -1
CC(C)n1cnc2c(NC3CCN(Cc4ccccc4)CC3)nc(Nc3ccncc3)nc21 | 0 | -1 | 69* | -10
COc1ccc2c(C)nc(Nc3nc(C)cc(=O)[nH]3)nc2c1 | 0 | 0 | 39* | 0
CCC(=O)Nc1nc(C)c(-c2csc(Nc3cc(OC)ccc3OC)n2)s1 | 0 | 0 | 6 | 16
Cc1nc(NCCCN2CCOCC2)c2c3c(sc2n1)CCC3 | 0 | 0 | 9 | 9
C=CCN(c1ccccc1)S(=O)(=O)c1ccc(F)c(C(=O)Nc2ccc(C(C)C)cc2)c1 | 0 | 1 | 36* | 16
CN(c1ncnc(N)c1[N+](=O)[O-])C1CCCCC1 | 0 | 0 | 54* | 4
CC(=O)Nc1nc(-c2ccc3c(c2)CCN3C(=O)C2CCCCC2)c(C)s1 | 0 | 1 | 78* | 20
CCN1/C(=C/C(C)=O)Sc2ccc(OC)cc21 | 0 | -1 | 32*! | 18
OCCN1CCN(c2cc(-c3ccccc3F)nc(-c3cccnc3)n2)CC1 | 0 | 1 | 5 | -5
CSc1nnc(NC(=O)c2ccccc2Cl)s1 | 0 | -11 | 39* | 22
Cc1nc2sccn2c1-c1csc(Nc2ccc(N)cc2)n1 | 0 | -1 | 0 | 18
COc1ccccc1-c1csc(NC(=O)/C=C/c2ccccc2)n1 | 0 | 0 | -7 | 7
O=C(Nc1nc2ccccc2[nH]1)c1ccccc1Cl | 0 | -11 | 83* | 3
COc1ccc(-c2nnc3n2N=C(c2ccccc2)CS3)cc1 | 0 | -1 | 0 | 14
O=C(N/N=C/c1ccc(O)c(O)c1O)c1cccnc1 | -1 | -1 | 4 | 79*
Cc1ccc(OCC(=O)Nc2cc(-c3nc4cc(C(C)C)ccc4o3)ccc2Cl)cc1 | 0 | -1 | 6 | -1
CCc1ccc(NC(=O)CSc2nc3ccccc3c3nc(C)nn23)cc1 | 0 | 0 | 62* | 10
CN1CCN(c2ccc(-c3nc(NCCO)c4ncn(-c5ccsc5)c4n3)cc2)CC1 | 0 | -1 | 87* | 12
SMILES | FBW7 act | GPR151 ag | TEAD-YAP inh | MITF inh
COc1cc(C(=O)COC(=O)Cc2ccsc2)cc(OC)c1OC | 0 | 0 | 8 | -8
COC(=O)CN(c1ccc(F)cc1)S(=O)(=O)c1ccc(C)cc1 | 0 | 0 | 5 | 9
Fc1ccc(-c2cn3cc(Cl)ccc3n2)cc1 | 0 | -8 | 37* | 14
O=C(CCC(=O)OCC(=O)c1ccc(Cl)c(Cl)c1)Nc1ccc(F)cc1 | 1 | 1 | 0 | 13
Cc1nc2c(-c3ccccc3)c(C)nn2c(C)c1CC(=O)NCC(C)c1ccccc1 (stereo not drawn) | 0 | 0 | -10 | -1
O=C(Cc1ccc(Cl)cc1)Nc1cc(Cl)ccc1O | 1 | 0 | 12 | 12
Cc1cc(C)cc(-n2cnc3cc(C(=O)NC4CCCC(C)C4C)ccc32)c1 (stereo not drawn) | 0 | 1 | -1 | -3
COc1ccc(C(=O)N2CCN(Cc3ccc(OC)c(Br)c3)CC2)cc1 | 1 | -2 | 4 | 43
Cc1cc(C)c(N(C(=O)CCl)C(=O)C2CCCN2C(=O)CCl)c(C)c1 (stereo not drawn) | 0 | 1 | 32* | 4
CC(C)(C)NC(=O)C1CCCN(S(=O)(=O)c2ccc(Br)s2)C1 (stereo not drawn) | 0 | 1 | 4 | -14
CC1CCc2c(C(=O)NCCCN3CCCC3=O)csc2C1 (stereo not drawn) | 0 | -1 | -57 | -4
CC(=O)Nc1ccc(S(=O)(=O)N(C)S(=O)(=O)c2cccs2)cc1 | 0 | -2 | -7 | -11
Cc1cc2c(cc1C)C(c1ccccc1OC(C)C)CC(=O)N2 (stereo not drawn) | 0 | 2 | 55* | 7
CC(=O)c1ccc(N2CCN(CC(=O)Nc3ncc(C)s3)CC2)cc1 | 0 | -1 | 0 | 12
CCOC(=O)c1c(C)oc2ccc(NS(=O)(=O)c3ccc(OC)cc3)cc12 | 0 | 4 | 42* | 4
Cc1ccc2[nH]c3c(c2c1)CCCC3NCc1ccc(Cl)cc1 (stereo not drawn) | 0 | 1 | 43* | 11
O=C(CC(=O)c1c[nH]c2ccccc12)c1ccccc1 | 0 | 2 | -10 | 16
CCn1c2c(c(=O)[nH]c1=O)C(c1ccc(OC)cc1)C1=C(N2)c2ccccc2C1=O (stereo not drawn) | 0 | -1 | 17 | 10
CCOC(=O)c1cnc2ccccc2c1Nc1ccc(O)cc1 | 0 | 1 | -1 | -4
CCn1cc(C(=O)N2CCN(c3ccccc3OC)CC2)c(=O)c2ccc(C)nc21 | 0 | 0 | -1 | 1
Cn1cnc([N+](=O)[O-])c1S(=O)CC#N (stereo not drawn) | 0 | 0 | 56* | 14
COc1cccc(/C=c2\sc3nc4ccccc4n3c2=O)c1 | -1 | 1 | 45* | 7
O=C(Nc1cccc(O)c1)c1cc(C2CC2)on1 | 0 | -5 | 84* | -4
Cc1ccc(C(=O)Nc2cc(C)c(O)cc2C)cc1 | 0 | -1 | 65* | 4
COc1ccc(Nc2cc(C)nc(-n3nc(C)cc3C)n2)cc1OC | 0 | -1 | 69* | 4
COc1ccc2c(c1)N(C)/C(=C/c1cccc[n+]1C)S2 | 0 | -1 | 77* | 12
Nc1ncc(-c2cccc(F)c2)nc1NCc1ccncc1 | 1.9* | -2 | -8 | 12
COc1cccc(-c2cnn3c(N4CCC[C@H]4CO)ccnc23)c1 | 0 | -1 | 59* | 3
CCCCC(=O)OCCCN1C(=O)c2cccc3c(N4CCCCC4)ccc(c23)C1=O | 0 | 1 | 0 | -2
COc1ccc(C(=O)/C=C\Nc2cccc(C(=O)O)c2)cc1 | 0 | -6 | 41* | 1

Assay outcomes (PubChem BioAssay)
